Results on eight compounds are retold here after PubChem BioAssay (NCI).

Molecules are shown by their SMILES. About 83,000 compounds went through this panel and 20% of them were active in at least one assay; those are over-represented in the sample as a whole.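 In brief: 96-well plates, 48 h treatment, single concentration, percent growth endpoint.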 Values without a mark were called inactive. Calls of active or inactive are those of the source. Rule for the calls: active = growth percent below 10; inactive = the rest.

Holding throughout (test): NCI-60 one-dose screen, 48 h (100 = growth as untreated, 0 = no growth, -100 = all killed)
For one test, the system named is HT29 colon. The settings on record: 10 µM unless noted.
In another test the test system is SNB-75 CNS. The following applies: 10 µM unless noted.
Another test relates to SNB-19 CNS. The settings on record: 10 µM unless noted.
In a further test the test system is U251 CNS. The following applies: 10 µM unless noted.
A further test concerns PC-3 prostate. The following applies: 10 µM unless noted.
The next test has as its system SK-MEL-5 melanoma. The settings on record: 10 µM unless noted.
The next test concerns UACC-62 melanoma. The following applies: 10 µM unless noted.
The subject of the next test is LOX IMVI melanoma. The following applies: 10 µM unless noted.
Another test relates to SK-MEL-28 melanoma. The following applies: 10 µM.
The next test has as its system SK-MEL-2 melanoma. The settings on record: 10 µM unless noted.
A further test relates to SN12C renal. The following applies: 10 µM unless noted.
Another test relates to UO-31 renal. The settings on record: 10 µM unless noted.
A further test concerns TK-10 renal. The following applies: 10 µM unless noted.
Another test has as its system ACHN renal. The following applies: 10 µM unless noted.
A further test concerns CAKI-1 renal. The settings on record: 10 µM unless noted.
The test system of the next test is A498 renal. The settings on record: 10 µM unless noted.
The next test deals with CCRF-CEM leukemia. The settings on record: 10 µM unless noted.
Another test relates to MOLT-4 leukemia. The following applies: 10 µM unless noted.
In a further test the test system is SR leukemia. The settings on record: 10 µM unless noted.

Turning to `COc1cc2nc(-c3cnc(N(C)C)nc3)nc(NC3CCN(Cc4ccccc4)CC3)c2cc1OC`, the growth is -84.4% (active) in the test with HT29 colon; -96.7% (active) in the test with SNB-75 CNS; -79.2% (active) in the test on SNB-19 CNS; -87.4% (active) in the test with U251 CNS; -83.2% (active) in the test on PC-3 prostate; 10.6% in the test with SK-MEL-5 melanoma. Moreover, the growth is -94.5% (active) in the test on UACC-62 melanoma; -91.9% (active) in the test on LOX IMVI melanoma; -78.7% (active) with SK-MEL-28 melanoma; 89.5% in the test with SK-MEL-2 melanoma; -87.2% (active) with SN12C renal; -81.2% (active) with UO-31 renal. Also, the growth is -98.6% (active) in the test with TK-10 renal; -100% (active) in the test with ACHN renal; -90.9% (active) in the test on CAKI-1 renal; 43.2% in the test with A498 renal; -31.3% (active) in the test with CCRF-CEM leukemia; -16.5% (active) in the test on MOLT-4 leukemia. Besides, in the test on SR leukemia, the growth was 4.28% (active).
Regarding `O=c1cc(-c2ccccc2)oc2cc(OCc3cn(Cc4ccc(F)cc4)nn3)cc(OCc3cn(Cc4ccc(F)cc4)nn3)c12`, the growth was 35.1% in the test on HT29 colon; 6.29% (active) with SNB-75 CNS; 12.1% in the test on SNB-19 CNS; 10.5% in the test with U251 CNS; 36% in the test with PC-3 prostate; 17.1% with SK-MEL-5 melanoma. For the same compound, the growth is 30% with UACC-62 melanoma; 34.8% with LOX IMVI melanoma; 29.9% with SK-MEL-28 melanoma; 48.8% with SK-MEL-2 melanoma; 38.7% in the test on SN12C renal; 3.64% (active) in the test on UO-31 renal. Besides, the growth was 37.1% with TK-10 renal; 7.3% (active) with ACHN renal; 54.6% in the test on CAKI-1 renal; 30.8% with A498 renal; 77.5% in the test on CCRF-CEM leukemia; 83.2% in the test with MOLT-4 leukemia. For the same compound, the growth in the test with SR leukemia is 32.7%.
For `CC(C)(C)c1ccc(C2CC(=O)C3=C(C2)Nc2ccccc2N(C(=O)c2ccccc2Cl)C3c2ccc(F)cc2)cc1` (configuration not stated), the growth was -9.44% (active) in the test on HT29 colon; 66.4% in the test with SNB-75 CNS; 9.35% (active) with SNB-19 CNS; 3.98% (active) in the test on U251 CNS; 8.88% (active) in the test with PC-3 prostate; -97.5% (active) with SK-MEL-5 melanoma. The growth was -53.8% (active) in the test on UACC-62 melanoma; -11.8% (active) in the test on LOX IMVI melanoma; 38.6% in the test on SK-MEL-28 melanoma; -11.5% (active) in the test on SK-MEL-2 melanoma; 3.86% (active) in the test on SN12C renal; 23.7% in the test with UO-31 renal. Besides, the growth is 58.9% in the test on TK-10 renal; 19.9% in the test with ACHN renal; 2.95% (active) in the test on CAKI-1 renal; 35.5% with A498 renal; 15.7% in the test with CCRF-CEM leukemia; 6.7% (active) in the test on MOLT-4 leukemia. Moreover, the growth with SR leukemia was 9.77% (active).
On to `O=c1[nH]nnc2c1ncn2C1OC(CO)C(O)C1O` (configuration not stated), for which the growth was 50.4% in the test on HT29 colon; 44.8% in the test with SNB-75 CNS; 105% in the test with SNB-19 CNS; 97.7% with U251 CNS; 50.6% in the test with PC-3 prostate; 91.8% in the test on SK-MEL-5 melanoma. Besides, the growth in the test on UACC-62 melanoma is 58%; in the test with LOX IMVI melanoma, 22.6%; in the test with SK-MEL-28 melanoma, 102%; in the test on SK-MEL-2 melanoma, 6% (active); in the test on SN12C renal, 97.7%; with UO-31 renal it was 36%. The growth with TK-10 renal was 39.8%; with ACHN renal, 30.2%; in the test on CAKI-1 renal it was 25.2%; in the test with A498 renal, 86.7%; with CCRF-CEM leukemia, 27.5%; in the test on MOLT-4 leukemia, 26.3%. The growth in the test on SR leukemia was 37.7%.
As to `Cn1c(C(=O)c2cccc3ccccc23)nc2ccccc21`, the growth with HT29 colon was 20.7%; with SNB-75 CNS it was 38.9%; with SNB-19 CNS, 10.3%; in the test with U251 CNS, 5.7% (active); in the test with PC-3 prostate it was 27.7%; in the test with SK-MEL-5 melanoma, -38.1% (active). For the same compound, the growth in the test on UACC-62 melanoma was -27.2% (active); in the test with LOX IMVI melanoma, 2.82% (active); in the test with SK-MEL-28 melanoma, 40.8%; in the test on SK-MEL-2 melanoma, 9.69% (active); in the test on SN12C renal, 11.8%; with UO-31 renal, -21.3% (active). Further, the growth in the test with TK-10 renal was 21.3%; in the test with ACHN renal, 11%; with CAKI-1 renal, -11.9% (active); with A498 renal, 36.3%; in the test with CCRF-CEM leukemia it was 8.07% (active); in the test on MOLT-4 leukemia, 9.16% (active). In the test on SR leukemia, the growth was 4.54% (active).
As for `N#Cc1c(N)nc2c(c1N)C(c1ccc(F)cc1)c1ccc(N)cc1O2` (configuration not stated), the growth in the test on HT29 colon is 112%; in the test with SNB-75 CNS, 86.6%; in the test with SNB-19 CNS it was 127%; with U251 CNS it was 102%; in the test with PC-3 prostate, 106%; in the test with SK-MEL-5 melanoma it was 96.1%. The growth in the test on UACC-62 melanoma is 111%; in the test with LOX IMVI melanoma it was 110%; in the test with SK-MEL-28 melanoma, 109%; in the test with SK-MEL-2 melanoma, 112%; in the test on SN12C renal it was 104%; with UO-31 renal, 105%. Further, the growth in the test with TK-10 renal is 116%; in the test with ACHN renal it was 102%; in the test on CAKI-1 renal, 91.3%; in the test on A498 renal, 58.4%; with CCRF-CEM leukemia, 99.9%; in the test on MOLT-4 leukemia, 96.4%. Also, the growth with SR leukemia was 93%.
`CCCCCCc1cc2cc(-c3csc(/C=C/c4ccccc4)n3)c(=O)oc2cc1O`: the growth was -37.8% (active) in the test on HT29 colon; 3.13% (active) with SNB-75 CNS; 55.3% with SNB-19 CNS; 0.326% (active) with U251 CNS; 25.1% with PC-3 prostate; -93.6% (active) with SK-MEL-5 melanoma. The growth was -68.3% (active) with UACC-62 melanoma; -47.1% (active) in the test on LOX IMVI melanoma; -96.1% (active) in the test on SK-MEL-28 melanoma; -71.5% (active) in the test with SK-MEL-2 melanoma; 34.9% in the test on SN12C renal; 13.5% in the test on UO-31 renal. Moreover, the growth with TK-10 renal was 49%; in the test with ACHN renal it was 41.6%; with CAKI-1 renal, 32.8%; with A498 renal, -25.3% (active); with CCRF-CEM leukemia, 2.21% (active); in the test on MOLT-4 leukemia, 4.75% (active). Moreover, the growth in the test with SR leukemia is -7.16% (active).
On to `COc1cc2cc3c(=O)n4c(cc5cc(OC)ncc54)c(=O)n3c2cn1`, for which the growth in the test on HT29 colon is 111%; in the test on SNB-75 CNS, 94.2%; in the test with SNB-19 CNS it was 105%; in the test on U251 CNS it was 104%; in the test with PC-3 prostate, 97.2%; in the test on SK-MEL-5 melanoma it was 109%. The growth was 111% with UACC-62 melanoma; 100% with LOX IMVI melanoma; 106% with SK-MEL-28 melanoma; 98% in the test with SK-MEL-2 melanoma; 98.6% with SN12C renal; 88.8% in the test on UO-31 renal. The growth was 107% in the test with TK-10 renal; 110% with ACHN renal; 98.4% in the test with CAKI-1 renal; 104% in the test with A498 renal; 91.9% in the test on CCRF-CEM leukemia; 99.2% in the test on MOLT-4 leukemia. The growth with SR leukemia is 98%.
